# Most compounds without a hit are left out; they make up all but 12% or so of the library.
# G9a block: inhibitors of human histone lysine methyltransferase G9a | Q96KQ7 | AID 504332 | 350,000 tested, 8.8% active | G9a H3K9 monomethylation, AlphaScreen, 2 h | Potency, µM (highest dose often 102 µM), without a hit: at the highest dose activity, negative = inhibition, usual class: inhibitors; note: % is set by controls: 0 for no effect and ±100 for the full control effect; nearly all actives have a fitted effect of over 75% in size
#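 AlphaScreen detection with an anti-monomethyl H3K9 antibody quantified product after a 2 h room-temperature reaction containing 500 nM biotinylated H3K9 peptide, 20 µM SAM and 20 nM enzyme, which had been preincubated 15 min with compound.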
# Sfp inh: Sfp phosphopantetheinyl transferase inhibition | Q9F4F7 | Biochemical Sfp PPTase activity, qHTS | Potency, µM, for inactives: largest response in the series, negative = inhibition, actives largely listed as inhibitors | 310,000 tested, 3.5% active;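 note: the enzyme is Sfp with the accession as filed and its product quenches rhodamine fluorescence; 0% = enzyme reaction without inhibitor and -100% = no enzyme wells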
#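 Reaction rates are the 30-min fluorescence difference (ex 525, em 598 nm) in wells containing 15 nM Sfp, 5 uM rhodamine-CoA and 12.5 uM BHQ-2-YbbR at pH 7.6 with 10 mM MgCl2.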
# JMJD2A Tudor inh: blocks the human JMJD2A Tudor domain; AlphaScreen JMJD2A-Tudor / H3K4me3 peptide binding; Potency, µM (titrated, usually from 114 µM), for the others: at the top dose activity change, negative = inhibition, usual class: inhibitors; 390,000 tested, 4.4% active; AID 504339; note: % is set by controls: 0 for no effect and ±100 for the full control effect; nearly all actives have a fitted effect of over 50% in size
# HP1b chromo inh: inhibitors of HP1-beta chromodomain binding to methylated histone tails; P83916; Potency, µM (highest dose often 114 µM), without a hit: at the highest dose activity change, negative = inhibition, usual class: inhibitors; AlphaScreen HP1-beta / biotin-H3K9me3 peptide binding; 390,000 tested, 0.56% active; note: nearly all actives have a fitted effect of over 70% in size
#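 Compound inhibition of the preformed complex between 50 nM HP1-beta and 50 nM biotinylated H3K9me3 peptide was read by AlphaScreen. Buffer was PBS pH 7.4 with 0.01% Tween-20. Incubations ran 30 min at room temperature, with 10 ug/mL donor/acceptor beads.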
# L3MBTL1 inh: L3MBTL1 (human) inhibition. AlphaScreen L3MBTL1–H3K9me1 peptide binding. 230,000 tested, 0.66% active. AID 485360. Potency, µM (series often up to 57.1 µM), inactives show at the top dose activity, negative = inhibition, actives largely listed as inhibitors; note: % is set by controls: 0 for no effect and ±100 for the full control effect; nearly all actives have a fitted effect of over 60% in size
# Target sequence (Q9Y468 whole entry, looked up): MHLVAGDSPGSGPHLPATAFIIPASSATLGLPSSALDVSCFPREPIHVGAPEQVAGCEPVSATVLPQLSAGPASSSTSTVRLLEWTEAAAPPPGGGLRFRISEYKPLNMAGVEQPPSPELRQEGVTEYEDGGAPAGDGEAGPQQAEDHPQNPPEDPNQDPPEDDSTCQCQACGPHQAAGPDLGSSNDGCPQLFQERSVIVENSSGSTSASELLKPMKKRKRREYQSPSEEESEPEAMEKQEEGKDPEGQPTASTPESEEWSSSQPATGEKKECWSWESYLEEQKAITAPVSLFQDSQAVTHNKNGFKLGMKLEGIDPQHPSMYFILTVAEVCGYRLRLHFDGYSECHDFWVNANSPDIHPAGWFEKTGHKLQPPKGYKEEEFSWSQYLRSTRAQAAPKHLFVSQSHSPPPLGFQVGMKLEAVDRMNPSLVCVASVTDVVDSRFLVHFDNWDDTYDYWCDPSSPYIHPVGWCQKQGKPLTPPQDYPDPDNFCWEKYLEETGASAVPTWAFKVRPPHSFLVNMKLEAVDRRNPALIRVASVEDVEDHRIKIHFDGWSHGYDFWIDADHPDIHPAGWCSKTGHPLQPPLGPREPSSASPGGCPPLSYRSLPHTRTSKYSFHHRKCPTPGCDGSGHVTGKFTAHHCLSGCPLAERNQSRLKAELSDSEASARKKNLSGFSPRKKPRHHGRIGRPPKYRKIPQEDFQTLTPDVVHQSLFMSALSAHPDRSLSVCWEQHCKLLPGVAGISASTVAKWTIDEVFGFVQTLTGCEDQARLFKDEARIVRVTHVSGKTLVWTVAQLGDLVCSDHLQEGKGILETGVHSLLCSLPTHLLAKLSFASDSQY
#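 L3MBTL1 50 nM + b-AHA-H3(1-15)K9me1 75 nM, 30 min RT; compound added, 30 min RT; streptavidin donor/Ni-chelate acceptor beads 10 ug/mL each final, 30 min RT dark; AlphaScreen read.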
# BAZ2B block: BAZ2B (human) inhibition. 360,000 tested, 4.4% active. Potency, µM (top dose mostly 114 µM), for inactives: at the highest dose activity change, negative = inhibition, actives largely listed as inhibitors. Q9UIF8. AID 504333. AlphaScreen BAZ2B-H3K14Ac peptide displacement; note: % is set by controls: 0 for no effect and ±100 for the full control effect; nearly all actives have a fitted effect of over 60% in size
#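 Complex of BAZ2B and biotin-H3K14Ac (50 nM apiece) forms over 30 min at RT, then faces library compounds up to 110 uM for another 30 min; AlphaScreen beads added, 20 min dark incubation, luminescence read.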
# An asterisk follows results filed as active; ? = inconclusive; . = no result shown; [ ] = another dose, or the depositor's remark. Calls come from the whole dose curve; as a rule, active = well fitted curve in the direction sought with a large enough effect; inconclusive = small, poorly fitted or top-dose-only effect, or another doubt; inactive = no such curve, though single readings can be large; an effect the other way counts as inactive or inconclusive. Potency is the fitted concentration of half-maximal effect.
SMILES,G9a block,Sfp inh,JMJD2A Tudor inh,HP1b chromo inh,L3MBTL1 inh,BAZ2B block
COc1ccc2c(c1)-c1nc(NC(=O)c3ccccc3F)sc1CC2,0.1%[59 µM],.,6.9%,68.8%,.,-5.3%
C=CCc1ccc(OCC(O)CN2CCN(c3ccccc3OC)CC2)c(OC)c1 (configuration not stated),-21.6%[2.33 µM],-8.1%,-22.1%,3.4%,.,?
CCN(CCCNC(=O)CNC(=O)c1nn(-c2ccc(OC)cc2)c(=O)c2ccccc12)c1cccc(C)c1,31.6µM*,12.9%,?,-19.8%,.,-38.7%
NNc1nc(-c2ccccc2)cc(-c2ccccc2O)n1,7.2%,-4.8%,?,3.3%,-17.1%,50.1µM*
CN(CCNC(=O)c1cn(C)c2ccc(S(=O)(=O)N3CCCC3)cc2c1=O)CCc1ccccc1,2.24µM*,9.9%,-7.9%,20.9%,0.3%,-3.8%
COc1ccc(-c2cc3ccc(O)c(CN4CCCC4)c3oc2=O)cc1,24.2%[59 µM],.,8.8%,35.2%[57 µM],.,28.4%
O=C1CCc2cc(S(=O)(=O)Nc3ccccn3)ccc2N1,.,.,-11.6%,.,.,.
CSCC[C@H](NC(=O)Cc1c(C)c2cc3c4c(oc3cc2oc1=O)CCCC4)C(=O)O,44.7µM*,-6.1%,-18.8%,31.7%,.,-9.7%
O=C(CSc1nc2c([nH]c3ccccc32)c(=O)n1-c1cccc(Cl)c1)NCC1CCCO1 (configuration not stated),2.2%[59 µM],.,-2.3%,56.6%[57 µM],.,12.9%
COc1cccc(/C=C2/SC(=S)N(CCC(=O)N3CCOCC3)C2=O)c1,?,14.9%,56.2µM*,-5.1%,.,0.8%
COc1ccc(/C=N/NC(=O)Cn2nc([N+](=O)[O-])cc2C)c(OC)c1OC,0.5%,13.2%,-9.3%,19.9%,1.2%,-11.4%
Cc1ccc(Cl)cc1Nc1nn2c(=O)c3ccc(C(=O)NC(C)c4ccccc4)cc3nc2s1 (configuration not stated),-5.7%[59 µM],.,10.0%,10.5%,.,-9.4%
O=[N+]([O-])c1cc(Br)c(O)c(C=Nc2ccc(N3CCOCC3)cc2)c1,35.5µM*,-9.1%,-23.6%,6.8%,-29.3%,35.5µM*
Cc1cccc(-n2c(CCn3nc(C)c([N+](=O)[O-])c3C)n[nH]c2=S)c1,0.447µM*,-2.9%,20µM*,23.9%,.,-1.8%
CCOC(=O)c1c(NC(=O)CSc2nc3ccc(C)cc3[nH]2)sc2c1CC(C)(C)NC2(C)C,44.7µM*,.,?,-14.5%,-7.7%,-38.7%
Nc1cc(=O)[nH]c(SCC(=O)N2N=C(c3ccc4ccccc4c3)CC2c2ccccc2)n1 (configuration not stated),-25.6%[12.7 µM],21.0%,?,-4.4%,.,?
COC(=O)c1scc(C)c1NC(=O)c1ccc(Cl)cc1,14.8%[0.501 µM],15.6%,3.4%,8.1%,.,7.7%
CCCCc1c(C)nc2ccc(Br)cc2c1SCCC#N,28.2µM*,1.1%,.,.,26.9%,19.5%
CC(C)C(C)(C#N)NC(=O)CSc1nc2scc(-c3ccco3)c2c(=O)n1-c1ccccc1 (configuration not stated),44.7µM*,7.94µM*,-3.1%[11.4 µM],50.4%,-1.2%,-11.5%
COc1ccc(-n2c(CCc3ccccc3)nnc2SCC(=O)c2ccccc2)cc1,8.91µM*,?,-35.2%,0.0%,-3.8%,-36.8%
CCCCN(CC)CCCNC(=O)c1cc2cc3ccc(C)cc3nc2o1,11.3%,0.0%,-2.8%,-11.9%,.,-8.1%
CCc1ccc2c(c1)c(N=NC1=NC(=O)CS1)c(O)n2CC,-17.1%[0.501 µM],-24.3%,?,-6.6%,-9.3%,50.1µM*
COCC(=O)N(C)c1nnc(-c2ccccn2)s1,1.9%[12.7 µM],12.8%,-2.3%[11.4 µM],35.5%,5.3%,56.2µM*
COCCn1c(C)cc(C(=O)COC(=O)C23CC4CC(CC(O)(C4)C2)C3)c1C,?,6.3%,-16.4%,15.5%,-0.3%,?
CCOc1ccc(/C=C/c2nc(C#N)c(NCCc3ccccc3)o2)cc1,1.9%[59 µM],.,-16.4%,7.9%,.,-19.8%
SMILES,G9a block,Sfp inh,JMJD2A Tudor inh,HP1b chromo inh,L3MBTL1 inh,BAZ2B block
COC(=O)c1ccc(NC(CC(C)C)C(=O)OC)c([N+](=O)[O-])c1 (configuration not stated),39.8µM*,3.6%,?,-13.5%,-13.8%,?
S=c1[nH]cnc2sc(-c3ccccc3)cc12,35.5µM*,12.9%,-21.4%,16.4%,.,-3.9%
CC(C)(C)OC(=O)NCc1nnc(-c2nc3ccccc3[nH]2)o1,.,.,-32.2%,.,.,.
CCN(CC)c1ccc(NC2=C(Cl)C(=O)c3ccccc3C2=O)cc1,1.78µM*,?,2.51µM*,3.98µM*,?,2.24µM*
O=C(C1COc2ccccc2O1)N1CCc2ccccc21 (configuration not stated),50.1µM*,-6.8%,79.4µM*,?,?,44.7µM*
CC(=O)c1ccc2c(c1)Nc1ccccc1S2,2.82µM*,5.7%,-7.1%[57.1 µM],-0.6%,.,3.8%
c1cncc(-c2nn3c(Cn4cnc5ccccc54)nnc3s2)c1,?,-82.9%,89.1µM*,?,-1.8%,-7.5%
Cc1ncoc1C(=O)Nc1ncc([N+](=O)[O-])s1,4.47µM*,-93.3%,39.8µM*,?,?,?
O=C(Cn1c(=O)n(-c2ccccc2Cl)c(=O)c2sc3ccccc3c21)NC1CCCCC1,21.6%[59 µM],.,-5.6%,57.8%,.,25.9%
Fc1ccc(C2c3cccn3CCN2C(=S)Nc2cccc(F)c2)cc1 (configuration not stated),-45.9%,20.6%,-23.3%,-11.1%,?,?
CCOc1cc(/C=C/c2nc3cc(C)c(C)cc3s2)ccc1OCC(=O)N1CCOCC1,12.6µM*,?,-14.1%,11.0%,4.7%,-24.7%
Cc1ccc(C#CC[N+]2(CC#Cc3ccc(C)cc3)CCCCC2)cc1,89.1µM*,-7.9%,-23.4%,22.5%,1.9%,3.5%
O=C(O)C1C2C=CC(C3CC23)C1C(=O)N1CCc2ccccc21 (configuration not stated),79.4µM*,?,20µM*,-28.0%,-3.5%,-5.5%
CCC1=NN2C(=N)/C(=C/c3c(C)nn(-c4ccccc4)c3Cl)C(=O)N=C2S1,-12.0%,-2.2%,-17.6%,15.8%,-5.7%,-6.0%
CC(Nc1nc(Nc2ccc(F)cc2)nc(SCC(N)=O)n1)c1ccccc1 (configuration not stated),20.7%[0.501 µM],3.1%,-34.5%,-6.3%,-3.8%[2.29 µM],-30.4%
O=C(NCc1ccc(F)cc1)n1c(-c2ccccc2)c(P(=S)(c2ccccc2)c2ccccc2)c2ccccc21,.,.,-11.6%,.,.,.

# Bioassay records from PubChem.
